# Reference: PubChem BioAssay AID1851 (National Center for Advancing Translational Sciences (NCATS), 2009)
# Several values for one entry are separate records, joined by “and”; a condition that tells them apart may be missing. Equal values may be shown once. The whole screen tested about 16,000 compounds, of which about 2,600 (16%) were called active. Inconclusive results (about 20%) are left out. Calls follow the shape of the dose curve; as a rule, active = well fitted curve in the direction sought with a large enough effect; inconclusive = small, poorly fitted or top-dose-only effect, or effect the other way; inactive = no such curve, though single readings can be large or run the other way. The list is a sample of the results.
# Molecular target: Cytochrome P450 2D6 (Homo sapiens) (UniProt P10635)
# Sequence (P10635 whole entry, looked up): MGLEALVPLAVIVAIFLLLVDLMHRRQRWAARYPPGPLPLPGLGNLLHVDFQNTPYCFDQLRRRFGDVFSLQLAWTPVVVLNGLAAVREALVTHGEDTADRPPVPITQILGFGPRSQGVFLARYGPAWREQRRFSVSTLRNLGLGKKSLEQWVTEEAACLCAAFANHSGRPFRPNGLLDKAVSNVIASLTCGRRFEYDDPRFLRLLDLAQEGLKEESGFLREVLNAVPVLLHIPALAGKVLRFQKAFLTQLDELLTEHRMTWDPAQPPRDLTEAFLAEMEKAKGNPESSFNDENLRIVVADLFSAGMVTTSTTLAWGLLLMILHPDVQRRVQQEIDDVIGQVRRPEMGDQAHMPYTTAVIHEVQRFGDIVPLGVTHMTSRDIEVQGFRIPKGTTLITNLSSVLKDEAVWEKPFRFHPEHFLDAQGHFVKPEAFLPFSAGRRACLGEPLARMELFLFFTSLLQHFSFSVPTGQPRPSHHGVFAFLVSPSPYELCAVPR
# Experiment: Cytochrome panel assay with activity outcomes
# Conditions: recombinant CYP, pro-luciferin dealkylation, luminescence, p450-cyp2d6; series mostly up to 57.1 µM; activity, negative = inhibition: at the top concentration
# % is scaled to controls: 0 for no effect and ±100 for the full control effect.
Structure (SMILES),"activity, negative = inhibition",AC50
c1ccc2c(NC3CC3)nc(-c3ccoc3)nc2c1,-19.8% (inactive),–
Nc1ncnc2c1ncn2C1CCCC1,8.79% (inactive),–
COc1ncc2nc(-c3cccs3)c(=O)n(C)c2n1,-1.28% (inactive),–
COC(=O)[C@@H]1CC[C@H](C)[C@@H](c2ccc(C)cc2)N1C(=O)c1ccc(/C=N\OC[C@@H](C)[C@H](OCc2ccccc2)C(C)C)cc1,–,3980 nM (active)
O=c1c2c(-c3cccs3)csc2[nH]c(=S)n1-c1ccccc1,-9.42% (inactive),–
CC(=O)c1cn(CCCCCCCCCCn2cc(C(C)=O)c(=O)[nH]c2=O)c(=O)[nH]c1=O,10.7% (inactive),–
Nc1ccccc1N=Nc1c(S(=O)(=O)O)cc2cc(S(=O)(=O)O)cc(O)c2c1O,-13.1% [at 11.4 µM] (inactive),–
COc1ccccc1NC(=O)C1=C(C)Nc2nc(-c3ccc(N(C)C)cc3)nn2C1c1ccncc1 (stereo not drawn),0.163% (inactive),–
Cc1nc2cccc([N+](=O)[O-])c2n1CCCN(C)C,3.67% [at 11.4 µM] (inactive),–
c1ccc(C(CCN2CC3CCC(CC3)C2)c2ccccc2)cc1,–,794 nM (active)
CCCCCCCOC1(c2ccccc2)OC(=O)c2ccccc21 (stereo not drawn),-11.7% (inactive),–
O=C(COC(=O)c1cnccn1)NCc1ccccc1,-13.3% (inactive),–
COc1ccc2[nH]cc(CCNc3ncncc3-c3cccnc3)c2c1,–,12600 nM (active)
O=C(O)CC1(CC(=O)O)Nc2ccccc2SC1=O,8.66% [at 11.4 µM] (inactive),–
COc1cc(C(=O)NCCC(C)C)c([N+](=O)[O-])cc1OC,11.9% (inactive),–
c1ccc2nc(-c3ccncc3)ccc2c1,–,15800 nM (active)
Cn1c(=O)c2c(nc(N3CCN(c4ccccn4)CC3)n2Cc2ccc(Cl)cc2Cl)n(C)c1=O,-15.4% (inactive),–
Cc1c(NC(=O)NC(C)N2C(=O)C3C4C=CC(C4)C3C2=O)c(=O)n(-c2ccccc2)n1C (stereo not drawn),2.58% (inactive),–
Cc1cc(NC(=O)Nc2ccc(F)cc2)no1,-4.04% (inactive),–
c1cncc(-c2ccc3ncnc(NC4CCNCC4)c3c2)c1,-8.56% (inactive),–
CC(C)(CO)N1CCN(C(=S)Nc2ccccc2)CC1,-13.1% [at 11.4 µM] (inactive),–
Nc1cc(C(=O)O)[nH]c(=O)n1,6.45% [at 11.4 µM] (inactive),–
NCS(=O)(=O)O,6.1% [at 11.4 µM] (inactive),–
CCCC[C@@H]1C[C@H]1C(NC(=O)c1cccs1)c1ccc(Cl)cc1 (stereo partly drawn),3.97% (inactive),–
Cc1ccc(Cn2nc(C)c(NC(=O)c3cc(-c4ccco4)on3)c2C)cc1,–,inactive

Structure (SMILES),"activity, negative = inhibition",AC50
O=C(O)CCc1ccc(-c2ccccc2)[nH]1,3.02% [at 11.4 µM] (inactive),–
C[C@H](CN(C)C)C(=O)c1ccccc1C(=O)O,9.39% [at 11.4 µM] (inactive),–
CN1CCN(c2ncc3nc(-c4cn(C)c5ccccc45)c(=O)n(CCc4ccccc4)c3n2)CC1,-18.8% (inactive),–
NNc1nncc2ccccc12,-9.84% (inactive),–
O=C(c1cc(C(F)(F)F)cc(C(F)(F)F)c1)N1CCC2(CC1)CN(Cc1ccccc1)C2,-0.939% (inactive),–
CCN(CC)c1ccc(NC(=O)c2cnn(CC)c2)cc1,-6.55% (inactive),–
COc1ccc(CCn2c(C)cc(C(=O)CSc3nc(N)cc(=O)[nH]3)c2C)cc1,-25.3% (inactive),–
Nc1nc(N)c2[nH]cnc2n1 (tested in a mixture with another compound),-4.07% [at 11.4 µM] (inactive),–
CN(Cc1cc(Br)cc(Br)c1O)Cc1c(O)ccc2ccccc12,–,1580 nM (active)
Cc1ccc2c(c1)/C(=N/OC(=O)c1ccc(F)cc1)CCS2,-8.38% (inactive),–
CCOC(=O)Cn1nc(C)n(-c2ccc(C)cc2)c1=O,-4.78% (inactive),–
Cc1cccc(NC(=S)NNC(=O)CC(C)O)c1C (stereo not drawn),-3.05% (inactive),–
CN(C)C[C@H]1CCC2=C(C1=O)C(c1ccc(Cl)c(Cl)c1)C1=C(CC[C@H](CN(C)C)C1=O)O2,-12.4% [at 11.4 µM] (inactive),–
CCOC(=O)c1sc(=N)n(-c2ccc(OC)cc2)c1C,-6.61% (inactive),–
CCCN1CCC(=NNC(=O)c2ccc(Br)o2)CC1,–,7080 nM (active)
CCNc1ncc2nc(CCc3ccccc3)c(=O)n(Cc3ccc(F)cc3)c2n1,2.94% (inactive),–
CCOC(=O)c1c(C)c(C)n2c1NC(=O)C2,-4.83% [at 11.4 µM] (inactive),–
O=C(O)/C=C\C=C/c1ccc2c(c1)OCO2,-10.2% [at 11.4 µM] (inactive),–
Cc1cc(Nc2ccc(Cl)cc2)nc(N)n1,-29.1% (inactive),–
CCCCC1(C)OC(=O)C(=Cc2ccc(N(C)C)cc2)C(=O)O1 (stereo not drawn),0.664% (inactive),–
CCN(CC)[C@@H](C)CN1c2ccccc2Sc2ccccc21,–,158 nM (active)
COc1cccc(CNCc2ccc(SC)cc2)c1OC,–,3160 nM (active)
COc1cccc(-c2cncnc2NCCc2c[nH]c3ccc(OC)cc23)c1,–,2510 nM (active)
CN(C)CCCN1CCC2(CCC(C(C)(C)C)CC2)CC1,9.19% [at 11.4 µM] (inactive),–
O=C(c1ccco1)N1CCC2(CCN(Cc3nccs3)CC2)CC1,–,1000 nM (active)

Structure (SMILES),"activity, negative = inhibition",AC50
Cn1c(=O)c2cc(S(=O)(=O)NCCC(=O)NCCc3ccc(Cl)cc3)ccc2n(C)c1=O,–,15800 nM (active)
COc1ccc(NC(=O)N2CCC3(CC2)CCN(C(=O)c2csnn2)CC3)cc1,3.56% (inactive),–
C[N+](C)(C)CCCSc1nc2ccccc2[nH]1,11.4% [at 11.4 µM] (inactive),–
COC(=O)C(C(=O)OC)C(C[N+](=O)[O-])c1ccc(OC)c(OC)c1 (stereo not drawn),11.8% (inactive),–
COC(=O)c1sc2ccccc2c1-n1cccc1C(=O)C(=O)Nc1ccc(Cl)cc1,33.3% (inactive),–
Cc1cc(Cc2c(C)c(C)c(Cc3cc(C)cc(C(C)(C)C)c3O)c(C)c2C)c(O)c(C(C)(C)C)c1,12% [at 11.4 µM] (inactive),–
Cc1nc2cnc(N3CCN(C)CC3)nc2n(C)c1=O,12% (inactive),–
CC(=O)NCCNc1ncnc2ccc(-c3c(C)noc3C)cc12,-9.88% (inactive),–
COc1cc2nncc(SCc3ccc(Cl)c(Cl)c3)c2cc1OC,1.56% [at 11.4 µM] (inactive),–
Nc1c(-c2cccs2)cnn1-c1nc(-c2ccc(Cl)cc2Cl)cs1,-4.88% (inactive),–
CC1(C)O[C@@H]2O[C@H]([C@H](O)CO/N=C3/[C@H]4O[C@@H]4[C@@H](O)[C@H]4[C@H]3CCn3c(=O)n(-c5ccccc5)c(=O)n34)[C@@H](O)[C@@H]2O1,7.2% [at 11.4 µM] (inactive),–
CCc1ccc(N(C(=O)c2csnn2)C(C(=O)NCc2ccccc2)c2ccco2)cc1 (stereo not drawn),-29.7% (inactive),–
Cc1ccc(CS(=O)(=O)CCC(=O)NCCCN2CCCC2=O)cc1,-2.33% (inactive),–
Cc1cc(C(=O)N[C@H](c2ccccc2)[C@@]2(C)C[C@@H]2[C@@H](C)C(=O)Nc2ccc3ccccc3c2)n(C)n1,–,39.8 nM (active)
COC(=O)c1ccc(CCc2cc(O)ccc2O)cc1,7.07% [at 11.4 µM] (inactive),–
O=C(Nc1cccc2cccnc12)[C@@H]1[C@@H](C(=O)O)[C@H]2CC[C@@H]1O2,5.88% [at 11.4 µM] (inactive),–
CCN1CCCC1CNC(=O)CCNC(=O)c1cc(OC)c(OC)c(OC)c1 (stereo not drawn),12.3% (inactive),–
CCCc1nn2c(=O)c(C(c3ccc(C)cc3)c3c(O)nc4sc(CCC)nn4c3=O)c(O)nc2s1,3.03% (inactive),–
CSc1ccc(CNc2ccc(Cl)cc2)cc1,-40.9% (inactive),–
C/C(=N\NC(=O)Cc1ccc(Cl)cc1)c1ccccn1,-7.28% (inactive),–
Cc1ccc(S(=O)(=O)N[C@H]2COC(=O)[C@@H](Cc3ccccc3)NC(=O)[C@@H](C)COC(=O)C/C=C\[C@@H]2C)cc1,-0.453% [at 11.4 µM] (inactive) and -0.419% [at 11.4 µM] (inactive),–
CCCCN(C)S(=O)(=O)c1ccc(C(=O)Nc2nnc(CSC)o2)cc1,14.6% (inactive),–
CCOc1ccc(NC(=O)C(=O)NCC2CCCN2CC)cc1 (stereo not drawn),-7.58% (inactive),–
CC(C)=CCC/C(C)=C/CO/N=C1/C[C@@H](O)[C@@H](O)[C@@H]2[C@@H]3C(=O)N(Cc4ccc5c(c4)OCO5)C(=O)[C@H]3CC[C@H]12,-10.1% [at 11.4 µM] (inactive),–
c1csc(CNc2ccnc(-c3ccc4c(c3)OCO4)n2)c1,–,501 nM (active)

Structure (SMILES),"activity, negative = inhibition",AC50
COc1ccc(C(=O)N2CCC3(CCN(C)CC3)CC2)cc1,-0.103% (inactive),–
N[C@@](CCc1ccccc1)(C(=O)O)c1ccccc1,0.379% [at 11.4 µM] (inactive),–
O[C@H](C[C@@H]1CCCCN1)c1ccc2c(c1)oc1ccccc12,–,100 nM (active)
CCCn1nnc(NC(=O)Cc2ccccc2)n1,-9.5% (inactive),–
CSC1=C(C#N)C(c2ccccc2Cl)C2=C(N1)c1ccccc1C2=O (stereo not drawn),-20.8% (inactive),–
CC1CCN(C(=O)Nc2ccc3nsnc3c2)CC1,4.11% (inactive),–
O=C1CCCC=C1[C@@H](O)COCc1ccccc1,-20.2% [at 11.4 µM] (inactive),–
C/C(=N\NC(N)=S)c1ccc[nH]1,7.95% [at 11.4 µM] (inactive),–
Cc1nn2c(NCC(C)C)c3c(nc2c1-c1ccccc1)CCC3,-26.8% (inactive),–
COc1ccc(C(=O)NC(C)c2cc(OC)c(OC)cc2Br)cc1 (stereo not drawn),-12.9% (inactive),–
c1cncc(CNc2ccnc(-c3ccc4c(c3)OCO4)n2)c1,–,10000 nM (active)
Cc1n[nH]c(=O)nc1NCc1ccccc1Cl,-22.5% (inactive),–
CC(C)[C@@H]1NC(=O)[C@H](CCCCN)NC(=O)[C@H](Cc2c[nH]c3ccccc23)NC(=O)[C@H](Cc2ccc(O)cc2)NC(=O)[C@H](C)N(C)C(=O)[C@H](Cc2ccccc2)NC1=O,2.29% (inactive),–
CCCCn1c(NCc2ccccc2NS(=O)(=O)c2ccc(C)cc2)nc2ccccc21,–,501 nM (active)
N=C(N)c1ccccc1,0.724% (inactive),–
CC(=O)NS(=O)(=O)c1ccc(NC(=S)NC(=O)c2ccco2)cc1,0.0503% (inactive),–
C[C@@]12C[C@H](O)[C@@H]3[C@H](CCC4=CC(=O)CC[C@]43C)[C@H]1CC[C@@H]2c1csc(N)n1,-10.6% [at 11.4 µM] (inactive),–
Cc1c(-n2cc(C(=O)c3cc(Cl)ccc3O)cc(C#N)c2=O)c(=O)n(-c2ccccc2)n1C,-19.1% (inactive),–
O=C(CSc1nc(-c2ccccc2)nc2ccccc12)Nc1nccs1,-12.9% (inactive),–
C#CCCCO/N=C1/C[C@@H](O)[C@@H](O)[C@@H]2[C@@H]3C(=O)N(Cc4ccccc4)C(=O)[C@H]3CC[C@H]12,15.7% [at 11.4 µM] (inactive),–
Cn1c(N)c(C(=O)CSc2ccc3c(c2)OCCO3)c(=O)n(C)c1=O,-9.58% (inactive),–
Cn1c(Cc2cccc3ccccc23)nnc1SCC(=O)N1CCN(c2ccccc2)CC1,-4.52% (inactive),–
COc1ccc(Oc2ncc3nc(CCc4ccccc4)c(=O)n(CCC#N)c3n2)cc1,-6.14% (inactive),–
